High-throughput results: PubChem, National Center for Advancing Translational Sciences (NCATS)
An excerpt weighted towards active compounds, which were near 3% of everything screened.
Nrf2 ARE act = activators of Nrf2 (ARE) signaling. Potency, µM (highest dose often 46.1 µM), actives largely listed as activators. AREc32 ARE-luciferase reporter (MCF7-derived line), luminescence, 24 h. 410,000 compounds, 0.31% hits; also: nearly all actives have a fitted effect of over 65% in size
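Each well held 1000 AREc32 cells, which were incubated with compound for 24 hr at 37 deg C after overnight attachment, and ARE reporter activity was quantified by firefly luciferase luminescence.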
TrxR1 inh = blocks rat thioredoxin reductase 1; AID 588453; 390,000 compounds, 1% hits; Potency, µM (series often up to 114 µM), hits mostly inhibitors; O89049; recombinant rTrxR1, NADPH fluorescence consumption, selenite substrate; also: nearly all actives have a fitted effect of over 65% in size
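Rat TrxR1 (90 nM in the dispensed reagent) was pre-reduced with 400 uM NADPH for 5 min at room temperature, then incubated with compound for 15 min. After 400 uM selenite was added, NADPH fluorescence (Ex 340/Em 450 nm) was followed for 8 min.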
Nrf2 block = blocks Nrf2 signaling; A549 ARE-Fluc reporter, luciferase luminescence, 18-24 h; Potency, µM (series often up to 46 µM), most hits filed as inhibitors; 360,000 compounds, 2.1% hits; also: nearly all actives have a fitted effect of over 60% in size
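In this cell-based qHTS, ARE-driven firefly luciferase in A549 cells reports Nrf2 activity; the luminescent signal after BugLite lysis is the measured value, with a prior CellTiter-Fluor read for cell health.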
TrxR1 substrate = rat thioredoxin reductase 1 substrate activity; purified TrxR1 substrate turnover, NADPH consumption readout; AID 588456; 390,000 compounds, 0.01% hits; Potency, µM (top dose mostly 114 µM); O89049; also: nearly all actives have a fitted effect of over 50% in size
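Rat TrxR1, dispensed at 90 nM, was prereduced with 400 uM NADPH (final) for 5 min at ~22 deg C, then incubated with compound 15 min before 400 uM selenite. A first-read NADPH fluorescence drop versus no-compound background flagged substrates.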
GALK inh = inhibitors of human galactokinase. P51570. Purified GALK, Kinase-Glo residual ATP luminescence. Potency, µM (titrated, usually from 57.5 µM), actives largely listed as inhibitors. 270,000 compounds, 0.007% hits. AID 1868
Target sequence (P51570 whole entry, looked up): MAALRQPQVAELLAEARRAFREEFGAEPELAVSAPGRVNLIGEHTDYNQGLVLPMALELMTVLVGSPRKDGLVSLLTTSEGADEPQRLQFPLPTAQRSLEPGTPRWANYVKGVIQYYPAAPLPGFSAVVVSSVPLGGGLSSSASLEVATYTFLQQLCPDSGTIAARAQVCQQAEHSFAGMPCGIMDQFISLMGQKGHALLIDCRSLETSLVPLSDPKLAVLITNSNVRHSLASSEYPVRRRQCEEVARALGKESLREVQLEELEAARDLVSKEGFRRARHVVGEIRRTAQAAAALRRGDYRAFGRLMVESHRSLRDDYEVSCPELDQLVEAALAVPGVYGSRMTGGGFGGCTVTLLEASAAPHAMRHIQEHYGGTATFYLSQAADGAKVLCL
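GALK at 5 nM final was combined with compound, 35 uM ATP and 100 uM galactose in HEPES pH8.0 with MgCl2 and DTT. The reaction ran one hour at room temperature before luminescent ATP detection.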
A549 tox = counter-screen for Nrf2 inhibitors: cytotoxicity in A549 cells. A549 ARE-Fluc cells, CellTiter-Fluor viability, 18-24 h. Potency, µM (top dose mostly 46 µM), most hits filed as inhibitors. 390,000 compounds, 0.16% hits
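A549 ARE_Fluc cells in 5% FBS OPTI-MEM were exposed to compounds in concentration-response for 18-24 h at 37 deg C. Viability was read by CellTiter-Fluor fluorescence (Ex 405/Em 525) after 30 min, before the luciferase read.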
Each line names hits and unclear results; the compound was inactive in the other large screens. Calls follow the shape of the dose curve; as a rule, active = well fitted curve in the direction sought with a large enough effect; inconclusive = small, poorly fitted or top-dose-only effect, or another doubt; inactive = no such curve, though single readings can be large; an effect the other way counts as inactive or inconclusive.

O=c1c2c(C(F)(F)F)cc(C(F)(F)F)nc2[nH]n1-c1ccccc1	none
COc1ccc(NC(=O)Nc2cc(C)ccn2)cc1	Nrf2 block inconclusive (no result: GALK inh)
COc1ccc2nc(NC(=O)C3CCCN(S(=O)(=O)c4c(C)noc4C)C3)sc2c1 (configuration not stated)	none
Cc1ccccc1OCCCCn1cnc2ccccc21	Nrf2 block 6.5µM
COc1ccc(Cn2c(SCc3cc(C)ccc3C)nc3cc(OC)c(OC)cc3c2=N)cc1	Nrf2 block 23µM, A549 tox 18µM
Cc1nnnn1/C(=C\c1ccccc1)C(=O)OCC(=O)NC(C)(C)C	Nrf2 ARE act inconclusive, TrxR1 inh 50.1µM, Nrf2 block inconclusive, A549 tox inconclusive
COc1ccc(CN(C)CCCn2cnc(C(=O)Nc3ccc(C)c(C)c3)n2)cc1OC	none (no result: GALK inh)
O=C1OC(Nc2ccc3c(c2)OCO3)c2ccccc21 (configuration not stated)	Nrf2 ARE act 11µM, TrxR1 inh inconclusive, Nrf2 block inconclusive
O=C(CSCc1cccc(Br)c1)N=Nc1c(O)[nH]c2ccccc12	none
Cc1ccc(S(=O)(=O)N2[C@@H](c3ccc(C(C)(C)C)cc3)C(C(=O)O)=CC[C@H]2c2ccc(Cl)cc2)cc1	Nrf2 block 18µM (no result: GALK inh)
C=CC[C@H](CC(=O)N(CCO)Cc1ccccc1)C(=O)N[C@H](COC(=O)[C@@H](CC=C)CC(=O)OC(C)(C)C)Cc1ccccc1	Nrf2 block inconclusive, A549 tox inconclusive (no result: GALK inh)
Cc1c(Cl)cccc1NC(CC(=O)c1ccccc1)C(=O)OCC(=O)c1cccs1 (configuration not stated)	TrxR1 inh 39.8µM
O=c1oc2ccccc2cc1-c1nc(-c2cccs2)no1	Nrf2 ARE act 12.6µM (no result: Nrf2 block, GALK inh)
O=C(Nc1ccccc1)Nc1ncc([N+](=O)[O-])s1	Nrf2 block inconclusive, A549 tox 23.1µM
O=C(NC1CC(=O)N(c2cccc(F)c2)C1)c1ccc(S(=O)(=O)N2CCOCC2)cc1 (configuration not stated)	none (no result: Nrf2 block, GALK inh)
Cc1ccccc1CS(=O)(=O)Cc1ccc(C(=O)NCc2ccccn2)o1	TrxR1 inh 50µM
N#C/C(=C/c1ccccc1[N+](=O)[O-])c1nc(C2CC2)cs1	Nrf2 ARE act 11.2µM, Nrf2 block inconclusive
Cc1ccc(-c2nc3ccccc3[nH]2)cc1NC(=O)c1ccc2c(c1)OCO2	none
c1ccc(Cn2nnnc2C(c2ccncc2)N2CCOCC2)cc1 (configuration not stated)	none
O=C(Cn1c(-c2cccs2)cc2ccccc21)NCc1ccccc1Br	Nrf2 block inconclusive (no result: GALK inh)
CCOC(=O)c1c(C)[nH]c(C)c1S(=O)(=O)N1CCCC(C(=O)Nc2ccc(OC)c(OC)c2)C1 (configuration not stated)	none (no result: Nrf2 block, GALK inh)
Nc1nc2c(nc(N3CCOCC3)n2COCCO)c(=O)[nH]1	none (no result: Nrf2 ARE act, Nrf2 block, GALK inh, A549 tox)
COc1ccccc1N1CCN(C(=O)c2oc3ccccc3c2NC(=O)C(C)Oc2ccccc2)CC1 (configuration not stated)	none (no result: GALK inh)
O=C(C=Cc1ccccc1)c1cccs1	Nrf2 ARE act inconclusive, TrxR1 inh 71µM (no result: GALK inh)
COc1ccc2c(n1)Sc1nc3ccccc3nc1N2	Nrf2 ARE act 4.5µM, Nrf2 block inconclusive
O=C(CCNS(=O)(=O)c1cccc(Cl)c1)OCC(=O)N1CCN(C(=O)c2ccco2)CC1	TrxR1 inh 50.1µM (no result: GALK inh)
Cn1nnnc1Sc1ncnc2scc(-c3cccc(F)c3)c12	Nrf2 ARE act inconclusive, Nrf2 block inconclusive, A549 tox inconclusive (no result: GALK inh)
COc1cc(F)c(S(=O)(=O)N2CCCN(S(=O)(=O)c3ccc(NC(C)=O)cc3)CC2)c(F)c1	Nrf2 block inconclusive (no result: Nrf2 ARE act, TrxR1 inh, TrxR1 substrate, GALK inh)
c1ccc(Cc2nnc(N3CCOCC3)c3ccccc23)cc1	none
C#CCOCCOCCOCCNc1nc(N2CCN(C(=O)CCCCCCCCCCNC(=O)Cn3cc(CCCCCN)nn3)CC2)nc(N2CCN(C(=O)CCCCCCCCCCNC(=O)[C@@H](CCC(=O)O)n3cc(CCCCCN)nn3)CC2)n1	none (no result: GALK inh)
Cc1ccc2occ(C(=O)c3ccco3)c(=O)c2c1	Nrf2 ARE act 13µM
Cc1ccc(-c2nc3ccccc3[nH]2)cc1NC(=S)NC(=O)c1ccccc1Br	Nrf2 block 18.4µM, A549 tox inconclusive
O=C1Cc2cc(S(=O)(=O)N3CCN(c4ccc(Cl)cc4)CC3)ccc2N1	none (no result: Nrf2 ARE act, TrxR1 inh, TrxR1 substrate, GALK inh)
COc1ccc(-c2c(C#N)c(SCC(=O)Nc3ccc(C)c(C)c3)nc(C)c2C(=O)Nc2ccc(Cl)cc2)cc1	none (no result: GALK inh)
O=c1[nH]c(CN2CCN(S(=O)(=O)/C=C/c3ccccc3)CC2)nc2ccccc12	Nrf2 block inconclusive
